Assay [1] in a line: optical density shifts of acrAB sulA E. coli – strain DRC41, OD650, 48 h, E. coli filamentation inducer project, primary screen (AID 1152).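 Also: E. coli MC1000 strain DRC41 lacking acrAB efflux pump and sulA.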 As to conditions: higher = more signal, called active from +8 up or from −8 down.
Assay [2] in a line: probe aLefty1 binding on compound microarray – biochemical, small-molecule microarray, 635/667 nm fluorescence, primary screen (AID 1153).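 Also: score merges spot fluorescence with signal-to-noise ratio from the scanned slide images.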 As to conditions: higher = more signal.
The nature of assay [3]: plasmodial surface anion channel blockers, osmotic lysis – cell-based, P. falciparum Indochina, OD700, 1 h, primary screen (AID 1154). Conditions: P. falciparum Indochina infected RBC osmotic lysis, higher = more signal, called active from +8 up or from −8 down.
A short description of assay [4]: plasmodial surface anion channel blockers, osmotic lysis – cell-based, P. falciparum Indochina, OD700, 2 h, primary screen (AID 1155).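 Also: lysis reports solute entry through the parasite surface anion channel PSAC.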 Conditions: P. falciparum Indochina infected erythrocytes, higher = more signal, called active from +8 up or from −8 down.
Assay [5] in a line: changes in parasitized red cell lysis, either direction – P. falciparum Indochina, OD700, 3 h, PSAC antagonist project, primary screen (AID 1156). As to conditions: P. falciparum-infected erythrocytes, osmotic lysis, higher = more signal, called active from +8 up or from −8 down.
Assay [6] is described as follows: plasmodial surface anion channel blockers, osmotic lysis – cell-based, P. falciparum Indochina, OD700, 18 h, primary screen (AID 1157). As to conditions: P. falciparum Indochina infected erythrocytes, osmotic lysis OD700, 18 h; higher = more signal, called active from +8 up or from −8 down.
Assay [7] can be described thus: S6 kinase pathway phospho-S6 level changes – cell-based, A549, cytoblot, luminescence, serum-stimulated, primary screen (AID 1158).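 Also: serum-stimulated A549 lung adenocarcinoma cells; signal is phosphorylated S6 detected by cytoblot immunostaining with HRP secondary.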 Conditions: 5 h, higher = more signal.
Assay [8] addresses NADPH oxidase 2 (Homo sapiens) (UniProt P04839). The assay can be described thus: compounds shifting NOX2 Amplex Red fluorescence – cell-based, HEK293-NOX2, PMA-stimulated, NOX inhibitor project, primary screen (AID 1159). Also: test concentration not given here. As to conditions: 45 min, higher = more signal, called active from +8 up or from −8 down.
Assay [9] has as its target NADPH oxidase 4 (Homo sapiens) (UniProt Q9NPH5). As to the kind of experiment: compounds shifting NOX4 Amplex Red fluorescence – cell-based, HEK293-NOX4, tetracycline-induced, NOX inhibitor project, primary screen (AID 1160). As to conditions: HEK293-NOX4, Amplex Red H2O2 fluorescence, 45 min; higher = more signal, called active from +8 up or from −8 down.
Assay [10] concerns the target NADPH oxidase 5 (Homo sapiens) (UniProt Q96PH1). As to the kind of experiment: compounds shifting NOX5 Amplex Red fluorescence – cell-based, HEK293-NOX5, NOX inhibitor project, primary screen (AID 1161). As to conditions: HEK293-NOX5, ionomycin, 45 min, higher = more signal.
The nature of assay [11]: compound effects on lung adenocarcinoma cell viability – A549, calcein-AM fluorescence, 48 h, basal, profiling panel (AID 1162). Also: test concentration not given here. As to conditions: higher = more signal.
Assay [12] in a line: compound effects on differentiated 3T3-L1 adipocyte viability – cell-based, 3T3-L1 adipocytes, calcein-AM fluorescence, 48 h, basal, profiling panel (AID 1163). Also: test concentration not given here. As to conditions: 3T3-L1 adipocytes viability, higher = more signal.
The nature of assay [13]: compound effects on hepatocellular carcinoma cell viability – HepG2, calcein-AM fluorescence, 48 h, basal, profiling panel (AID 1164). Also: test concentration not given here. Conditions: higher = more signal.
A short description of assay [14]: compound effects on multiple myeloma cell viability – MM1S, calcein-AM fluorescence, 48 h, basal, profiling panel (AID 1165). Also: test concentration not given here. As to conditions: higher = more signal.
Assay [15] can be described thus: calcein-AM signal in unstimulated myeloma cells – cell-based, calcein-AM fluorescence, 48 h, PK04 Diversity Set, profiling panel (AID 1166).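 Also: cells grown under basal conditions without added stimulus; test concentration not given here.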 As to conditions: RPMI8226 myeloma viability, higher = more signal.
Assay [16] in a line: JC-1 mitochondrial signal, unstimulated HepG2 cells – cell-based, JC-1 fluorescence, 24 h, 100 nL compound, profiling panel (AID 1167). Also: test concentration not given here. Conditions: HepG2 mitochondrial potential, higher = more signal.
The nature of assay [17]: JC-1 mitochondrial signal, unstimulated adipocytes – cell-based, JC-1 fluorescence, 3T3-L1 adipocytes, 24 h, 100 nL compound, profiling panel (AID 1168). Also: test concentration not given here. As to conditions: JC-1 mitochondrial fluorescence, higher = more signal, called active from +8 up or from −8 down.
The nature of assay [18]: JC-1 mitochondrial signal, unstimulated myeloma cells – cell-based, JC-1 fluorescence, RPMI8226, 24 h, 100 nL compound, profiling panel (AID 1169). Also: test concentration not given here. Conditions: JC-1 mitochondrial potential fluorescence, higher = more signal.
Assay [19] is described as follows: JC-1 mitochondrial signal, unstimulated MM1S myeloma – cell-based, JC-1 fluorescence, 24 h, 100 nL compound, profiling panel (AID 1170). Also: test concentration not given here. Conditions: MM1S mitochondrial potential, higher = more signal.
Assay [20] can be described thus: resazurin metabolic signal in A549 cells – cell-based, resazurin fluorescence, 24 h, PK04 Diversity Set, profiling panel (AID 1171). Also: test concentration not given here. Conditions: A549 viability, higher = more signal, called active from +8 up or from −8 down. On the technique in general: Resazurin is reduced to fluorescent resorufin, in cell work by metabolically active cells.

Calls of active or inactive are those of the source.

NADPH oxidase 4 (Homo sapiens), sequence (Q9NPH5 whole entry, looked up): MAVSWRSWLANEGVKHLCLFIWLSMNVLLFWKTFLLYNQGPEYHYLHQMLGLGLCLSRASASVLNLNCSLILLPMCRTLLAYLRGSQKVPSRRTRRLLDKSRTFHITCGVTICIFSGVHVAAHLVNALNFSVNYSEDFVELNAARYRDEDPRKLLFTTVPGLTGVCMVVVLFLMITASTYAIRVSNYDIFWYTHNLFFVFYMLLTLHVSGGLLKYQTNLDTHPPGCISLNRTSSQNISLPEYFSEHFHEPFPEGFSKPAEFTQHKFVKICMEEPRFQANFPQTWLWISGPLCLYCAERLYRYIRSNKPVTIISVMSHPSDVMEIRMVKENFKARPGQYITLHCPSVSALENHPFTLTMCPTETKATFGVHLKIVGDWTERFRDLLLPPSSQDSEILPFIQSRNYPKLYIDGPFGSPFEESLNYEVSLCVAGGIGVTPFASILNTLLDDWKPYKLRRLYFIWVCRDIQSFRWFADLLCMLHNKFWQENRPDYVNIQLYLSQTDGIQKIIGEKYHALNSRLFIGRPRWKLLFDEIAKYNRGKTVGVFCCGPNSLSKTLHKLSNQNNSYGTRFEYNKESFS
NADPH oxidase 5 (Homo sapiens), sequence (Q96PH1 whole entry, looked up): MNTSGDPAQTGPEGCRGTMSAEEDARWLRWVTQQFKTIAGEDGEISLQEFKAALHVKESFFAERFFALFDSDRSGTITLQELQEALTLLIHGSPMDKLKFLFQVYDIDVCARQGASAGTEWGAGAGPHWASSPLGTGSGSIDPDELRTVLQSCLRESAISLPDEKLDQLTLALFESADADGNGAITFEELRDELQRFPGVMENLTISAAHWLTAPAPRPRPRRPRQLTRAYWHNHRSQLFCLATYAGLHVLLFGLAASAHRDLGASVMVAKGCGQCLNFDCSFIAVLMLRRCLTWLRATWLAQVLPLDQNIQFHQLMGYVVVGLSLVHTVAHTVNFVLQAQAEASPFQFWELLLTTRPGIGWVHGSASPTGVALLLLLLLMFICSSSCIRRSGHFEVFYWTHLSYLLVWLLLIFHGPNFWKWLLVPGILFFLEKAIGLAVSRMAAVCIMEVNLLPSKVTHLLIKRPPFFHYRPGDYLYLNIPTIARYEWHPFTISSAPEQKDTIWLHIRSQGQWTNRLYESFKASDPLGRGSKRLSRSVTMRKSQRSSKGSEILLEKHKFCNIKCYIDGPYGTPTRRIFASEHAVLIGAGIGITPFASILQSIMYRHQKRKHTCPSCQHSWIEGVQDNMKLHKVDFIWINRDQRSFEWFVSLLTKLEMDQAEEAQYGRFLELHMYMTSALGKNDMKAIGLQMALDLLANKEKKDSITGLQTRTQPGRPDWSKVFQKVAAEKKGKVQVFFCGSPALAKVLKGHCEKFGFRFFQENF
NADPH oxidase 2 (Homo sapiens), sequence (P04839 whole entry, looked up): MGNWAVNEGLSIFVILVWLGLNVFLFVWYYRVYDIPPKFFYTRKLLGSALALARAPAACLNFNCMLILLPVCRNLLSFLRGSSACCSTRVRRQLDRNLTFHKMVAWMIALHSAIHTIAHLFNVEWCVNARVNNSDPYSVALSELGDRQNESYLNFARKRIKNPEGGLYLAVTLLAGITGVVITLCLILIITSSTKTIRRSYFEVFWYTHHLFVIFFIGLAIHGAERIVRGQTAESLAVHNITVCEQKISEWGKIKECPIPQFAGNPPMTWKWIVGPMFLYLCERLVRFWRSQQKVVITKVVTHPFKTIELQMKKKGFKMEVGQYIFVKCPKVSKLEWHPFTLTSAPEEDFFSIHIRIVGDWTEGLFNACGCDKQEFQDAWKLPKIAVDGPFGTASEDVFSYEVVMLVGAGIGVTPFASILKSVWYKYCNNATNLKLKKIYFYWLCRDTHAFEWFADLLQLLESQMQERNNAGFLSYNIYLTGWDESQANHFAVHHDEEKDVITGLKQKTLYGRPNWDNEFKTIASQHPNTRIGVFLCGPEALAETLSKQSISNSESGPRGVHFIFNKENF

As for `O=C1C[C@]2(c3ccc([N+](=O)[O-])cc3)C(=O)N(CC(F)(F)F)c3cc(CO)ccc3[C@H]2N1C1CCCCC1`, the z-score in [1] is 0.983 (inactive); in assay [3] it was -0.524 (inactive); in assay [4] it was 0.345 (inactive); in assay [5], 0.503 (inactive); in [6] it was 0.133 (inactive); in [7], -0.116. The z-score in [8] was -0.502 (inactive); in assay [9], 0.00678 (inactive); in [10] it was 0.428; in assay [11], 1.81; in assay [12], -0.677; in assay [13], 0.203. In addition, the z-score in assay [14] is 0.0687; in assay [15], 1; in [16], 0.38; in assay [17] it was 0.986 (inactive); in assay [18], 0.247; in [19] it was 1.9. Also, the z-score in [20] was -0.745 (inactive). Further, the composite z-score in [2] is -0.233.
Consider `C=C(/C(=C/C[C@H](OC(C)=O)c1ccc(CO)o1)c1cc(C(=O)OC)ccc1OC)C(C)C`, for which the z-score in [1] was 0.376 (inactive); in [3] it was 2.48 (inactive); in assay [4], -1.22 (inactive); in assay [5], 2.6 (inactive); in assay [6], -2.17 (inactive); in assay [7], 2.41. Also, the z-score in assay [8] was -1.66 (inactive); in [9] it was -1.85 (inactive); in [10], -2.34; in assay [11] it was -0.431; in assay [12] it was 1.4; in assay [13], -0.812. In addition, the z-score in [14] was -2.37; in [15] it was -2.03; in assay [16] it was 0.256; in [17], 1.13 (inactive); in [18], 0.104; in assay [19] it was -0.227. Also, the z-score in [20] was -0.369 (inactive). This compound also yielded a composite z-score in [2] of -0.0559.
Take `CC(C)C(O)C1C=CC2C(=O)N(c3ccccc3)C(=O)C2N1Nc1ccc([N+](=O)[O-])cc1` (stereo not given): the z-score was -0.467 (inactive) in assay [1]; 11 (active) in assay [3]; 1.48 (inactive) in assay [4]; 0.928 (inactive) in [5]; 0.779 (inactive) in [6]; -0.326 in assay [7]. Besides, the z-score in assay [8] was -0.59 (inactive); in assay [9], -1.82 (inactive); in assay [10], -1.23; in assay [11], -0.821; in assay [12], -1.18; in [13], 0.497. Further, the z-score was 0.637 in [14]; -0.023 in assay [15]; -1.41 in [16]; -1.37 (inactive) in [17]; 0.766 in assay [18]; -1.07 in assay [19]. In addition, the z-score in assay [20] is -0.397 (inactive). This compound also yielded a composite z-score in [2] of 0.0045.
Turning to `O=C(NCCO)C1=C[C@H](Oc2ccccc2I)[C@@H](O)[C@H](N(Cc2ccco2)C(=O)Cc2ccccc2)C1`, the z-score in assay [1] is -0.673 (inactive); in assay [3] it was 0.877 (inactive); in assay [4] it was 0.799 (inactive); in assay [5], 1.1 (inactive); in assay [6] it was 0.304 (inactive); in assay [7], 0.202. The z-score in assay [8] was 1.34 (inactive); in [9], 0.254 (inactive); in assay [10], 0.351; in assay [11] it was -0.22; in assay [12] it was 1.31; in assay [13] it was -0.902. Besides, the z-score in [14] was 0.426; in [15] it was -1.94; in assay [16] it was -0.217; in [17] it was -0.166 (inactive); in assay [18] it was -0.084; in [19], 0.559. The z-score in assay [20] is -1.35 (inactive). The same compound returned a composite z-score in assay [2] of 0.0752.
`CC1(C)C2C=C(C(O)C3C=CC4C(=O)NC(=O)C4N3Nc3ccc(Cl)cc3Cl)C[C@@H]1C2` (stereo not given in full): the z-score was -4.41 (inactive) in [1]; 3.33 (inactive) in assay [3]; 0.916 (inactive) in assay [4]; -2.43 (inactive) in assay [5]; 1.19 (inactive) in assay [6]; -1.38 in assay [7]. Besides, the z-score in assay [8] was -0.197 (inactive); in assay [9], -5.57 (inactive); in [10], -3.46; in assay [11], -2.48; in assay [12], -0.88; in assay [13], -1.8. Also, the z-score in assay [14] is -3.73; in assay [15], -4.1; in assay [16], -4.27; in assay [17], -0.803 (inactive); in assay [18], -1.14; in [19], -1.04. Also, the z-score in assay [20] is -1.85 (inactive). Further, the composite z-score in assay [2] is 0.265.
Turning to `C=C(CCCC)C(=O)CC[C@@H](OC(=O)c1ccccc1-c1ccccc1C(=O)O)c1ccc(OCCO)cc1`, the z-score was -0.181 (inactive) in [1]; 17.2 (active) in assay [3]; 1.73 (inactive) in assay [4]; 1.15 (inactive) in assay [5]; 0.602 (inactive) in assay [6]; 0.276 in assay [7]. The z-score in assay [8] was 2.45 (inactive); in [9] it was 0.216 (inactive); in [10] it was -0.936; in [11], -0.465; in assay [12] it was 1.22; in [13], 0.515. Besides, the z-score in assay [14] was -3.37; in [15] it was -3.04; in assay [16], -1.4; in assay [17], -1.03 (inactive); in assay [18] it was -0.659; in [19] it was -0.137. In assay [20], the z-score was 0.128 (inactive). Moreover, the composite z-score in assay [2] is -0.23.

These data come from PubChem BioAssay.
